Consider 18 compounds from PubChem BioAssay (NCATS).

The structures appear in SMILES notation. Unmarked numbers belong to inactive results. Records with an inconclusive call do not appear. Active and inactive are the calls of the source. Unless noted, calls follow the shape of the dose curve; as a rule, active = well fitted curve in the direction sought with a large enough effect; inconclusive = small, poorly fitted or top-dose-only effect, or another doubt; inactive = no such curve, though single readings can be large; an effect the other way counts as inactive or inconclusive.

In assay [1] the target is Lysosomal acid glucosylceramidase (Homo sapiens) (UniProt P04062). In words: Glucocerebrosidase-p2 (AID 348; in the data active = potency below about 10 µM; also: potency is read from the fitted curve at half-maximal effect). To be noted: purified GBA, blue fluorogenic substrate, 40 min. The procedure, abridged: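 Normal human glucocerebrosidase (0.2 nM) with blue fluorogenic substrate (80 uM final) in citrate/phosphate pH 5.9 with 10mM sodium taurocholate, 0.01% tween-20; 40 min RT, NaOH/glycine stop; fluorescence Ex 365/Em 440; AC50 from a titration from 0.6 nM upwards.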

The nature of assay [2]: AP1 Signaling Pathway (AID 357; active = well fitted curve in either direction with a large enough effect, not every such curve was filed as active;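 also: ME-180 reporter cells stimulated with EGF at its EC50 level; % is scaled to controls: 0 for no effect and ±100 for the full control effect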). To be noted: ME-180 (cervical carcinoma) AP-1-bla reporter, EGF-induced, beta-lactamase ratio, 5 h; at 7.69 µM (top of the series) unless noted. The procedure, abridged:
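In this screen, ME-180 cells in Opti-MEM with 0.5% dialyzed FBS received EC50 EGF and compound titrations for 5 h. AP-1 reporter beta-lactamase was detected via CCF4 ratio, giving AC50 for positive and negative modulators.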

Assay [3] deals with Cytochrome P450 1A2 (Homo sapiens) (UniProt P05177). In words: p450-cyp1a2 (AID 410; calls by dose curve; also: potency is read from the fitted curve at half-maximal effect). The procedure, abridged:
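Read-out is luminescence from luciferin produced by CYP1A2 demethylation of Luciferin-ME (100uM, at Km). Detection reagent stopped the 60 min NADPH-dependent reaction; signals were normalized to 57 uM furafylline.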

A short description of assay [4]: NFAT Signaling Pathway (AID 444; active = well fitted curve in either direction with a large enough effect, not every such curve was filed as active;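 also: carbachol stimulus at about its EC50 of 1 µM final; % is scaled to controls: 0 for no effect and ±100 for the full control effect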). To be noted: Jurkat NFAT-bla M1, carbachol, beta-lactamase ratio, 5 h; at 7.69 µM (top of the series) unless noted. The procedure, abridged:
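Jurkat cells carrying an NFAT-driven β-lactamase reporter and co-transfected muscarinic M1 receptor were treated with compound plus carbachol (1 uM final, an EC50 level) for 5 h at 37 °C. CCF4 loading followed for 1 h at RT; 460/530 nm ratio gave %activity.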

The nature of assay [5]: Stat Signaling Pathway (AID 446; active = well fitted curve in either direction with a large enough effect, not every such curve was filed as active;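 also: ME-180 cervical cancer cells given 40 pM IL-6 alongside compound; SIE-controlled beta-lactamase reporter measured as 460/530 nm FRET emission ratio; % is scaled to controls: 0 for no effect and ±100 for the full control effect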). Put shortly: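 FRET read-out (405 nm excitation, 460/530 nm emission) of a beta-lactamase reporter under a STAT-inducible element in ME-180 cervical carcinoma cells. Cells with compound receive 40 pM IL-6 for 5 h. Values are normalised to AC90 stimulation and AC90 JAK-inhibitor controls.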
The target of assay [6] is Glucocorticoid receptor (Homo sapiens) (UniProt P04150). In words: GR-GFP Redistribution (AID 450;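 active = compounds whose dose series gives a full or clear partial fitted curve of increased nuclear translocation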; also: potency is read from the fitted curve at half-maximal effect). To be noted: U2OS GR-GFP nuclear translocation, laser cytometry, 2 h.
For assay [7] the target is unchanged. In words: GR-EFC Redistribution (AID 451; calls by dose curve; also: potency is read from the fitted curve at half-maximal effect). To be noted: CHO-K1 GR-EFC translocation, beta-gal luminescence, 2 h. Put shortly: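 CHO-K1 cells stably expressing nuclear-localized β-gal enzyme acceptor and GR fused C-terminally to the enzyme donor fragment; ligand-driven nuclear translocation restores β-gal by complementation. Compounds titrated up to 46 uM final, 2 h at 37 °C; luminescence read.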

For assay [8], the target named is Mitogen-activated protein kinase 10 (Mus musculus) (UniProt Q61831). In words: JNK3 AlphaScreen Assay (AID 530; active = well fitted curve in either direction with a large enough effect, not every such curve was filed as active;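 also: kinase came from lysate of stimulated human HepG2 cells; signal reports phosphorylation of biotinylated GST-cJun 1-79 at Ser73 with 10 µM ATP; % is scaled to controls: 0 for no effect and ±100 for the full control effect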). The procedure, abridged:
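Biotinylated GST-cJun(1-79) served as substrate for JNK3 in HepG2 lysates stimulated with IL-1beta and TNF-alpha. ATP was 10 uM final, pH 7.6. Ser73 phosphorylation was quantified by AlphaScreen (680 nm excitation).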

In assay [9] the target is 3',5'-cyclic-AMP phosphodiesterase 4B (Homo sapiens) (UniProt Q07343). In words: qHTS Assay for Inhibitors of PDE-IV (AID 607; active = well fitted activation curve with a large enough effect in the main read-out, with a control signal flat, not every such curve was filed as active; also: % of control where 0% means no effect). Put shortly: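 Cell-based read-out of cAMP via a modified cyclic nucleotide-gated channel and membrane potential dye (535/590 nm) in HEK293 cells expressing PDE4 endogenously. Compounds tested up to 22.9 uM final; 100 uM RO 20-1724 reference.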

The target in assay [10] is Cytochrome P450 3A4 (Homo sapiens) (UniProt P08684). In words: qHTS Assay for Inhibitors and Substrates of Cytochrome P450 3A4 (AID 884). Also: nearly all actives have a fitted effect of over 50% in size. Also: potency is read from the fitted curve at half-maximal effect. Put shortly: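 Luminescent readout of luciferin produced by CYP3A4 (20 nM) dealkylation of Luciferin-PPXE, 25 uM (its KM). NADPH-driven reaction ran 60 min at RT after 10 min compound preincubation; data scaled to 57 uM ketoconazole as 100% inhibition.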

For assay [11] the target is unchanged. In words: qHTS Assay for Activators of Cytochrome P450 3A4 (AID 885). Also: nearly all actives have a fitted effect of over 65% in size. Put shortly: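 Luminescent readout of luciferin formed from 25 uM Luciferin-PPXE (KM level) by 20 nM CYP3A4 in 200 mM KPO4, with 60 min NADPH-driven reaction at room temperature after 10 min compound exposure. Ketoconazole (57 uM) defined 100% inhibition.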
For assay [12], the target named is Dual specificity protein kinase CLK4 (Homo sapiens) (UniProt Q9HAZ1). Briefly: qHTS Assay for Inhibitors of CDC-like Kinase 4 (Kinase-Glo Assay) (AID 1770). Also: nearly all actives have a fitted effect of over 65% in size. Also: potency is read from the fitted curve at half-maximal effect. The procedure, abridged: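 Substrate mix (RS peptide 100 uM, ATP 1 uM) dispensed, compound pinned in, then Clk4 added to 25 nM final. Incubated 4.5 h at RT; Kinase-Glo reagent added, luminescence read after 5 min.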

Assay [13] has the same target. Briefly: qHTS Assay for Inhibitors of CDC-like Kinase 4 (ADP-Glo Assay) (AID 1771). Also: nearly all actives have a fitted effect of over 70% in size. Also: potency is read from the fitted curve at half-maximal effect. The procedure, abridged:
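In this ADP-Glo format, 1 uM ATP and 100 uM RS peptide served as substrates for 25 nM Clk4 in Mg2+/EGTA/DTT/Triton buffer; reactions ran 1 hr at room temperature before luminescent ADP quantification.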

The target is the same in assay [14]. In words: qHTS Assay for Inhibitors of CDC-like Kinase 4 (ADP-FP Assay) (AID 1795). Also: nearly all actives have a fitted effect of over 60% in size. Also: potency is read from the fitted curve at half-maximal effect. Put shortly:
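Clk4 6.25 nM; RS peptide 100 uM; ATP 1 uM; 25 mM Tris pH 7.5, 10 mM MgCl2; 1 h reaction. ADP detected via antibody/orange tracer FP displacement; TG003 positive control.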

Assay [15] deals with Ubiquitin carboxyl-terminal hydrolase 1 (Homo sapiens) (UniProt O94782). Briefly: Inhibitors of USP1/UAF1: Pilot qHTS (AID 504865).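 Also: rhodamine fluorescence freed from ubiquitin-rhodamine substrate followed over time; top concentration of the series differs between compounds; % is scaled to controls: 0 for no effect and ±100 for the full control effect; nearly all actives have a fitted effect of over 35% in size.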 Put shortly:
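In 50mM HEPES pH 7.8 containing 0.5mM EDTA, 1mM TCEP, 0.1 mg/ml BSA and 0.01% Tween-20, 1nM USP1/UAF1 is exposed to compound for 15 min, then Ub-Rho (150nM final) is added and fluorescence is read over time.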

Assay [16] can be described thus: NCATS anti-infectives library activity on HEK293 viability as a counter-qHTS vs the C. elegans viability qHTS (AID 1745854). Put shortly: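 Compound titrations (final up to 41.7 uM) were incubated with HEK293 cells for 24 hr at 37C under 5% CO2. Viable cells were quantified with CellTiter-Glo after 10 min at ambient temperature.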
In assay [17] the target is Glutathione peroxidase 1 (Homo sapiens) (UniProt P07203). Briefly: Primary qHTS Assay for Inhibitors of Recombinant Selenoprotein Glutathione Peroxidase 1 (GPX1) (AID 1845191). Also: nearly all actives have a fitted effect of over 65% in size. The procedure, abridged: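 GPX1 10 nM, GR 100 nM, GSH 1 mM, NADPH 0.5 mM, CHP 0.5 mM (final). 30-min cpd preincubation, RT. Ex340/Em450 read t=0, t=15 min.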
Assay [18] concerns the target Phospholipid hydroperoxide glutathione peroxidase GPX4 (Homo sapiens) (UniProt P36969). Briefly: Primary qHTS Assay for Inhibitors of Recombinant Selenoprotein Glutathione Peroxidase 4 (GPX4) (AID 1845192). Also: nearly all actives have a fitted effect of over 65% in size. Also: potency is read from the fitted curve at half-maximal effect. The procedure, abridged:
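qHTS, GR-coupled: GPX4 200 nM + cpd 30 min RT → GSH 1 mM, NADPH 0.5 mM, GR 100 nM → CHP 0.5 mM start; fluor 340/450 at t0 and t15 min; no-enzyme wells as control.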

Sequence of Glutathione peroxidase 1 (Homo sapiens) (P07203 whole entry, looked up): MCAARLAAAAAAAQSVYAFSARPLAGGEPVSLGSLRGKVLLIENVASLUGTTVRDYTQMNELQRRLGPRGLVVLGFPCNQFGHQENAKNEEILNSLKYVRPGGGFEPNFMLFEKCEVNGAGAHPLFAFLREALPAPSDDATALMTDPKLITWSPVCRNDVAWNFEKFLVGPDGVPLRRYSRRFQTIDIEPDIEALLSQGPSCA
Sequence of Glucocorticoid receptor (Homo sapiens) (P04150 whole entry, looked up, the tested form may be a part): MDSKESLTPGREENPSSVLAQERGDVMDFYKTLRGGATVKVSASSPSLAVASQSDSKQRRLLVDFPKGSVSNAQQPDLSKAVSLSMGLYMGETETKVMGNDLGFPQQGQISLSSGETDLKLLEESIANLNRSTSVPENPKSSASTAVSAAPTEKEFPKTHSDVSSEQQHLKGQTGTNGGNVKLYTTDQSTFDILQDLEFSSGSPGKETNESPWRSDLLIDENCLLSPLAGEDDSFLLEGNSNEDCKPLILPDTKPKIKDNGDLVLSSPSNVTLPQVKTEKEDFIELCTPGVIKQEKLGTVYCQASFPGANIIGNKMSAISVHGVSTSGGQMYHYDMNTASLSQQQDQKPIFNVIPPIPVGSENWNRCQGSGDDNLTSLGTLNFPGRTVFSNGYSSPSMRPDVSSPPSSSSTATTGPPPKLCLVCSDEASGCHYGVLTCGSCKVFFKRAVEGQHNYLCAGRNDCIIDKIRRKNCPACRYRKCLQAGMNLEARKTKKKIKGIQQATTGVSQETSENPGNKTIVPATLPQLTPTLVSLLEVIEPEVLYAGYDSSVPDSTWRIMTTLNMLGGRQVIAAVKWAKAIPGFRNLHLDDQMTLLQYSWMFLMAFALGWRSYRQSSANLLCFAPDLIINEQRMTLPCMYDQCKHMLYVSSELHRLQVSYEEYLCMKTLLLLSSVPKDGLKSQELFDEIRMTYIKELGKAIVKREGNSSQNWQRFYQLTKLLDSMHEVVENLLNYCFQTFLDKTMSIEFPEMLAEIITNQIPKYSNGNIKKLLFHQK
Sequence of Cytochrome P450 3A4 (Homo sapiens) (P08684 whole entry, looked up): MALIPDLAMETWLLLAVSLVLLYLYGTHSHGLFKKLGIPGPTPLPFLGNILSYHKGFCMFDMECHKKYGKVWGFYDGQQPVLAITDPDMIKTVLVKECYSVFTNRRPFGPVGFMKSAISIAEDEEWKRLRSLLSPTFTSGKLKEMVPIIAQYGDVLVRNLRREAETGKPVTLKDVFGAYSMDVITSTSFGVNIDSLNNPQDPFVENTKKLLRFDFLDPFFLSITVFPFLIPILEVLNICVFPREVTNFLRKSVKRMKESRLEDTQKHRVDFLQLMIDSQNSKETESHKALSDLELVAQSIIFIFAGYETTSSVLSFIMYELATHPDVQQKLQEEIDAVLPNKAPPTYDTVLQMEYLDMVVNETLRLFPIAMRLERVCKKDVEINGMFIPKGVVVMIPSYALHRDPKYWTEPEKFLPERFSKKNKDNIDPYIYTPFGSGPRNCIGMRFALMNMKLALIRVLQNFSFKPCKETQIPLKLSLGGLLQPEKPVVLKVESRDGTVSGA
Sequence of Ubiquitin carboxyl-terminal hydrolase 1 (Homo sapiens) (O94782 whole entry, looked up): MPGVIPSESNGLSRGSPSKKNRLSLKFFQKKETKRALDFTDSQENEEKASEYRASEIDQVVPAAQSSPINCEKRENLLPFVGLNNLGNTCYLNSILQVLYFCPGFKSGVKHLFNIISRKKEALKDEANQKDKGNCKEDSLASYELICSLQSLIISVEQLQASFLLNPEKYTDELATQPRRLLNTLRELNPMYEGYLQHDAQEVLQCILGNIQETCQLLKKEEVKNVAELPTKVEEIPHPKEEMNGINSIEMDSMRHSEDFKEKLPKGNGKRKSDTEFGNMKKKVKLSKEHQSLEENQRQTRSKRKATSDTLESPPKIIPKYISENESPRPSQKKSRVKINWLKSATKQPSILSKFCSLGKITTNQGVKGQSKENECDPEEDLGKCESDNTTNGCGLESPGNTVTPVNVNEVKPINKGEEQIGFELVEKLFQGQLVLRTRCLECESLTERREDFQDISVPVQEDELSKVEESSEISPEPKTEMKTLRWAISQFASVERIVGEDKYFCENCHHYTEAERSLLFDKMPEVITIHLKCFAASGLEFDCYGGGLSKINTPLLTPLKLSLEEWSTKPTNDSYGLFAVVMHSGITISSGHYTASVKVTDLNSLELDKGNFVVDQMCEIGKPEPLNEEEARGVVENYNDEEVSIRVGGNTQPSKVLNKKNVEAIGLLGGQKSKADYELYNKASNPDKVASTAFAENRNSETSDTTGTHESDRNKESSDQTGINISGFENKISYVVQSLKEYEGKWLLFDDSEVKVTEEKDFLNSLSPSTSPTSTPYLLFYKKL
Sequence of Dual specificity protein kinase CLK4 (Homo sapiens) (Q9HAZ1 whole entry, looked up): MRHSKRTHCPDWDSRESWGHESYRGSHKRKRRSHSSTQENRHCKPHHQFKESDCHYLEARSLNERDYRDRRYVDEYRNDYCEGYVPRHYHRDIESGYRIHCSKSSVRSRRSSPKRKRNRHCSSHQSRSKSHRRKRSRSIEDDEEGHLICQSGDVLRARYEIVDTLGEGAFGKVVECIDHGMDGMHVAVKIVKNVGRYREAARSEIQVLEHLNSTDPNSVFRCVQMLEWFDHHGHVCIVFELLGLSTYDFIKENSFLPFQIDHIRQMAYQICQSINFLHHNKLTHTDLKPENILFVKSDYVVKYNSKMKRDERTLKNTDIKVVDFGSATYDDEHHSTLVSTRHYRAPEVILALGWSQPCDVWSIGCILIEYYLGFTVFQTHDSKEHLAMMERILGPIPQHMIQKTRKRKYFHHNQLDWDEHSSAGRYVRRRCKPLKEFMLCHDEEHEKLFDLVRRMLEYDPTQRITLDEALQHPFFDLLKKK
Sequence of Phospholipid hydroperoxide glutathione peroxidase GPX4 (Homo sapiens) (P36969 whole entry, looked up): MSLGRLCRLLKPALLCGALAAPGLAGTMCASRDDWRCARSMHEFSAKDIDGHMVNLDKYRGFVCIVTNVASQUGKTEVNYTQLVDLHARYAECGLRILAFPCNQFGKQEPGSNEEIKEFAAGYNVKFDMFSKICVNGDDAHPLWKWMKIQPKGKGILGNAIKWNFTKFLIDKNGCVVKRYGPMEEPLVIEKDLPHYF
Sequence of Cytochrome P450 1A2 (Homo sapiens) (P05177 whole entry, looked up): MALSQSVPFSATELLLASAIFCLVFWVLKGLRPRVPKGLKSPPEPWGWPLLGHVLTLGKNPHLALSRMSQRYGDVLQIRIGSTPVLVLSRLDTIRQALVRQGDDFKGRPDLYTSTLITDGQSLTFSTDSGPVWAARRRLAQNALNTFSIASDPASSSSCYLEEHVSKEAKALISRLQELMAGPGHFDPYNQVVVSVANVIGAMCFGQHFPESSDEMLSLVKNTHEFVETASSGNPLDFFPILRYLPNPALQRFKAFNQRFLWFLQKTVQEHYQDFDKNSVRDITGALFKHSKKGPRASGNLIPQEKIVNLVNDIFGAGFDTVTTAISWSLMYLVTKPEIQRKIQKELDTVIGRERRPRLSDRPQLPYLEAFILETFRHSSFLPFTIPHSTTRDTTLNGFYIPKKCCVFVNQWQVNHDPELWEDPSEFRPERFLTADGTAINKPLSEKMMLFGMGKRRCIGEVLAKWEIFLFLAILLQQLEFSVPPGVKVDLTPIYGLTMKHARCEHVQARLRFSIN
Sequence of Lysosomal acid glucosylceramidase (Homo sapiens) (P04062 whole entry, looked up): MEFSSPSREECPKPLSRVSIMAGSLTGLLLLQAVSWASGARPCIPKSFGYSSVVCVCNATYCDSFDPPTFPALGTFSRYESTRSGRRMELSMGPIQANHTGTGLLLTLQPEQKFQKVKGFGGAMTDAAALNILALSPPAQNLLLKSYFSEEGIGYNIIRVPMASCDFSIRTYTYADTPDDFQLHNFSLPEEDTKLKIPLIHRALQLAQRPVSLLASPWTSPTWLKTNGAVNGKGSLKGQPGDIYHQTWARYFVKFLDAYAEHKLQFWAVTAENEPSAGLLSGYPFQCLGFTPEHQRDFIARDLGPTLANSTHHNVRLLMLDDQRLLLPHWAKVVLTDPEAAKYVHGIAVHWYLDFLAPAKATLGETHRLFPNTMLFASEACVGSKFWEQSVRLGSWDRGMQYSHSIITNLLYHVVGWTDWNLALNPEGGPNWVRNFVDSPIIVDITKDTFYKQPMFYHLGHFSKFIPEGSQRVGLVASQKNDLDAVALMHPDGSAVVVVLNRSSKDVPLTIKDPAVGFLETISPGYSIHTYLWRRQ
Sequence of 3',5'-cyclic-AMP phosphodiesterase 4B (Homo sapiens) (Q07343 whole entry, looked up): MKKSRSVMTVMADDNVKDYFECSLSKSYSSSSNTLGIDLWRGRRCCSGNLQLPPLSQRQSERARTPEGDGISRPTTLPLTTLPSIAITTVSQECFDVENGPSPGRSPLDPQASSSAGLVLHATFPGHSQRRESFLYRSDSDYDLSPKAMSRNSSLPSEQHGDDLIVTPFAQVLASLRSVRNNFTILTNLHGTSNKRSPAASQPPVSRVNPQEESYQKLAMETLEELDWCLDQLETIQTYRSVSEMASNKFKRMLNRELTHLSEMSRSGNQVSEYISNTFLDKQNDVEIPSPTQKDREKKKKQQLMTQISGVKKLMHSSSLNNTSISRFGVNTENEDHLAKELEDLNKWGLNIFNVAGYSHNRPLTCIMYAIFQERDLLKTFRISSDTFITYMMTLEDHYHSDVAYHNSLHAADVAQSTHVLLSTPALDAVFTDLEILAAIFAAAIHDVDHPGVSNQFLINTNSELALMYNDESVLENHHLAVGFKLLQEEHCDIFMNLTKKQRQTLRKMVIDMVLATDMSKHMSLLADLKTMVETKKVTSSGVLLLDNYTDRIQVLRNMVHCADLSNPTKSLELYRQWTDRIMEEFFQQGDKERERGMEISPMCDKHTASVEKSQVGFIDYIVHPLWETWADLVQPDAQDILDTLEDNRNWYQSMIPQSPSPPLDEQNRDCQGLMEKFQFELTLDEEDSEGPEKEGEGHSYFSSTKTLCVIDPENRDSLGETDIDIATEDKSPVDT

For `COc1ccc(Oc2ncc3nc(-c4cccc(C#N)c4)c(=O)n(Cc4cccc(OC)c4)c3n2)cc1`, the Potency in assay [1] is over 11.4 µM; in assay [6], over 9.22 µM; in assay [7], over 46 µM; in assay [10], 2 µM (active). The activity change, negative = inhibition in [2] was 7.45%; in assay [4], -6.12%. Further, the Potency entry in [3], in assay [8], in [9], in [12], in assay [13] and in [14] was “inactive” throughout. In addition, the Potency result in assay [15] is “inactive”. Besides, the result in assay [5] and in [11] was inactive.
As for `NC(=O)[C@@H]1CC[C@@H]2CN1C(=O)N2OS(=O)(=O)O`, the Potency entry in assay [16], in assay [17] and in assay [18] was “inactive” throughout.
Regarding `CCC(CC)[C@H](NC(C)=O)[C@@H]1[C@H](O)[C@@H](C(=O)O)C[C@H]1N=C(N)N`, the activity change, negative = cytotoxicity in assay [16] is -6.87% [at 0.334 µM]. In addition, in assay [17], the activity, negative = inhibition was -7.9% [at 0.4 µM]. For the same compound, in [18], the activity change, negative = inhibition was -9.13% [at 0.409 µM].
Turning to `Cc1cc(/C=C/C#N)cc(C)c1Nc1ccnc(Nc2ccc(C#N)cc2)n1`, the Potency entry in assay [17] and in [18] was “inactive” in each case.
Regarding `COc1ccc2c(O[C@H]3CC4C(=O)N(C)CCCC/C=C\[C@@H]5C[C@@]5(C(=O)NS(=O)(=O)C5CC5)NC(=O)[C@@H]4C3)cc(-c3nc(C(C)C)cs3)nc2c1C` (stereo partly specified), the Potency entry in assay [16] is “inactive”. In addition, the Potency in assay [18] is 2 µM (active).
For the compound `CC(C)CN(C[C@@H](O)[C@H](Cc1ccccc1)NC(=O)O[C@H]1CCOC1)S(=O)(=O)c1ccc(N)cc1`, the Potency result in [15], in [16], in assay [17] and in assay [18] was “inactive” in each case.
Regarding `CN(Cc1ccco1)c1cc(-c2ccc3c(c2)OCO3)ncn1`, the Potency in assay [1] was over 11.4 µM; in [3], 0.501 µM (active); in [6] it was over 46 µM; in [7] it was over 46 µM; in assay [12] it was 2 µM (active); in assay [13], 3.16 µM (active). Moreover, in assay [14], the Potency is 2.51 µM (active). Further, the activity change, negative = inhibition in [2] is -0.29%; in [4] it was -0.867%. The result in assay [5] was inactive. Besides, the Potency entry in [8] and in assay [15] was “inactive” throughout.
As for `O=C1CCC[C@@H]2[C@@H]3CCC[N@+]4([O-])CCC[C@H](CN12)[C@H]34`, the Potency entry in assay [16], in assay [17] and in [18] was “inactive” throughout.
Take `O=c1c(O[C@@H]2O[C@H](CO)[C@H](O)[C@H](O)[C@H]2O)c(-c2ccc(O)c(O)c2)oc2cc(O)cc(O)c12`: in assay [16], the Potency entry is “inactive”.
In the case of `CC(C)CN(C[C@@H](OP(=O)(O)O)[C@H](Cc1ccccc1)NC(=O)O[C@@H]1CCOC1)S(=O)(=O)c1ccc(N)cc1`, the Potency entry in assay [15], in [16] and in [17] was “inactive” each time.
For the compound `CC(C)=CCC[C@](C)(OC1OC(COC2OCC(O)C(O)C2O)C(O)C(O)C1O)[C@H]1CC[C@]2(C)[C@@H]1[C@H](O)C[C@@H]1[C@@]3(C)CC[C@H](OC4OC(CO)C(O)C(O)C4OC4OC(CO)C(O)C(O)C4O)C(C)(C)[C@@H]3CC[C@]12C` (stereo partly specified), the Potency entry in [16] and in assay [17] was “inactive” each time.
Regarding `CCCCCCCCOC(=O)c1cc(O)c(O)c(O)c1`, the Potency entry in [16] is “inactive”.
Turning to `O=C(/C=C/c1ccc(O)c(O)c1)O[C@@H](C(=O)O)[C@@H](OC(=O)/C=C/c1ccc(O)c(O)c1)C(=O)O`, the Potency entry in assay [8], in [10] and in [16] was “inactive” in each case.
Take `O=C(O)CCCCCCCCC(=O)O`: the Potency result in [16] was “inactive”.
With `CC[C@@]1([C@@H]2O[C@@H]([C@H]3O[C@@](O)(CO)[C@H](C)C[C@@H]3C)C[C@@H]2C)CC[C@H]([C@]2(C)CCC3(C[C@H](O)[C@@H](C)[C@@H]([C@@H](C)[C@@H](OC)[C@H](C)C(=O)O)O3)O2)O1` (stereo partly specified), in assay [16], the activity change, negative = cytotoxicity was -29.3% [at 3.71 µM]. Besides, the Potency result in [17] and in assay [18] was “inactive” each time.
`C[C@H]1[C@H](OC(=O)CCC(=O)O)O[C@@H]2O[C@@]3(C)CC[C@H]4[C@H](C)CC[C@@H]1[C@@]24OO3`: the Potency entry in assay [16], in assay [17] and in [18] was “inactive” in each case.
On to `CCCCC(=O)N(Cc1ccc(-c2ccccc2-c2nn[nH]n2)cc1)[C@H](C(=O)O)C(C)C`, for which the Potency entry in [16] and in assay [17] was “inactive” in each case.
On to `C[Si](C)(C)O[Si](C)(C)O[Si](C)(C)C`, for which the Potency result in assay [16], in assay [17] and in assay [18] was “inactive” each time.
